# Assay outcomes deposited in PubChem BioAssay by Broad Institute.
# This is one part of a sample in which hits are shown more often than they occur.
# Tg IFNy HTS: T. gondii growth inhibition with IFN-gamma, primary screen, cell-based | Toxoplasma gondii growth in IFN-gamma-treated host cells; stronger effect = lower value | activity change, negative = inhibition, % (no concentration beside the values) | 3.8% of 69,000 active; in the data active = activity change below about -70%, passing the limit was not always enough;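 also: host cells are HeLa cells infected with Toxoplasma gondii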
# Active calls of the source: *; i = inactive.
SMILES,Tg IFNy HTS
O=C(NCCc1csc(-c2ccccc2)n1)c1ccc(Cl)cc1,399
CO[C@@H]1CN(C)C(=O)c2ccc(NC(=O)c3cccnc3)cc2OC[C@@H](C)N(CC2CCCCC2)C[C@H]1C,144
O=C(c1cccc(C(F)(F)F)c1)N1CCn2cnc(COc3cccnc3)c2C1,-11
CCOC(=O)c1cnn(C(=O)c2snnc2C)c1N,27
S=C(NCc1csc2ccccc12)c1ccccc1,-78*
COc1ccc(CNC(=O)Cn2ncc3c(N4CCN(c5ccccc5)CC4)ncnc32)cc1,-102*
COc1ccc2c(c1)O[C@H]1c3ccc(OC)cc3OC[C@@H]21,-21
O=C(Nc1nnc(SCc2ccccc2)s1)C1COc2ccccc2C1 (centres undefined),-83*
O=C(c1ccc2[nH]c3c(c2c1)CCCC3)N1Cc2cnn(CCO)c2C1,22
CN1CCCC2(CCN(C(=O)CCc3nc4ccccc4s3)C2)C1=O (centres undefined),2
O=C(N1CCN(c2nc3ccccc3s2)CC1)N1c2ccccc2Sc2ccccc21,-18
COc1ccc(C(=O)O/N=C2\CCSc3ccc(F)cc32)cc1,80
COc1ccc2c(CN(C)Cc3cccc4ncccc34)[nH]nc2c1,-11
Cc1cccc(Nc2nc(C(=O)NCc3ccc(C)o3)nc3ccccc23)c1,-51
COc1cc([C@@H]2c3cc4c(cc3C(O[C@@H]3O[C@@H]5CO[C@@H](c6cccs6)OC5[C@H](O)[C@H]3O)C3COC(=O)[C@@H]32)OCO4)cc(OC)c1O (some centres undefined),-80*
CN(Cc1nccn1C)c1ccc(-c2nccn2C)nn1,-3
CCOC(=O)C1CCCN(C(=O)c2ccc(-c3nc(CN4CCc5ccccc54)c(C)o3)cc2)C1 (centres undefined),56
O=C1Nc2ccccc2C1C1CCNCC1 (centres undefined),51
Cn1cc(C(=O)NCc2cc(=O)n3c(n2)CNCCC3)cn1,5
Cc1[nH]n2c(=O)cc(CSc3nnnn3-c3ccccc3)nc2c1-c1ccc(F)cc1,-93*
c1ccc(-c2nc3ccccc3[nH]2)cc1,167
CC(C)NC(=O)N1CCC2(CC1)c1ncc(-c3ccnn3C)n1CCN2C,-89*
Cc1nnsc1C(=O)N1Cc2cnn(Cc3ccc(F)cc3)c2C1,-23
CCN1c2ccc(Cl)cc2C(=O)NC12CCN(C(=O)NCc1ccccc1)CC2,97
COCCC1CCCCN1Cc1ccc(S(C)(=O)=O)cc1 (centres undefined),-5
SMILES,Tg IFNy HTS
O=c1cc(O)c2c(=O)n(-c3ccccc3)c(-c3ccccc3)cc2o1,-100*
CC(C)n1nc2c(cc1=O)CN(C(=O)c1ccc3c(c1)OCO3)CC2,-80*
CCn1c(=O)c(C(=O)Nc2ccccc2OC)c(O)c2ccccc21,70
CC(C)CN1C[C@]23CN(C(=O)C4CCC4)C[C@@H](C[C@H]2S1(=O)=O)O3,2
COc1ccc(NC(=O)c2cncc(C)c2)c(NC(=O)C(C)C)c1,68
Cc1oc(-c2ccc(NC(=O)Cc3ccc(F)cc3)cc2)nc1Cn1cccn1,11
Cc1nn(Cc2nc(-c3ccc(NC(=O)c4cc(F)ccc4F)cc3)oc2C)c(C)c1C,-52
O=C(Nc1ccc(F)cc1F)c1cncc(NS(=O)(=O)c2ccc(Br)cc2)c1,-33
Cc1cc2c(cc1CN(C)Cc1ccccc1N1CCOCC1)n(C)c(=O)n2C,4
CC1CCN(S(=O)(=O)c2ccc3c(c2)CCC(=O)N3CC(=O)Nc2ccccn2)CC1,10
Cc1cccc2cc(CO)c(N3CCC(CO)(Cc4ccccc4)CC3)nc12,-77*
CC(CN(C)Cc1cc(F)ccc1O)N1CCOCC1 (centres undefined),8
Cc1nccn1CCN(C)c1nc(C(C)(C)C)nc2c1cnn2C,-12
C[C@H](CO)N1C[C@H](C)[C@@H](CN(C)C(=O)C2CCCCC2)OCCCC[C@H](C)Oc2ccc(NS(=O)(=O)c3ccccc3)cc2C1=O,-78*
CCc1ccc(C(=O)Nc2ccc3c(c2)CCC(=O)N3CCOC)cc1,-74*
COc1ccc2oc(=O)c(C(=O)Nc3c(C)n(C)n(-c4ccccc4)c3=O)cc2c1,29
C#CCCC(=O)N(CC)Cc1cc(Cl)ccc1OC,38
Cn1ccnc1CN1CCC2(CC(=O)N(c3ccc(F)c(F)c3)C2)C1 (centres undefined),-41
CN1CCN(C2=Cc3ccccc3Oc3ccc(Cl)cc32)CC1,15
FC(F)c1cc([C@@H]2CN(CC3CCCCC3)C[C@H]2c2ccccc2)[nH]n1,48
CCC(=O)N(Cc1ccc(OC)cc1)Cc1cccc(C)c1,0
CSc1ncc2c(n1)-c1c(SC)sc(C(=O)Nc3ccc(Cl)cc3)c1CC2,-85*
COc1ccc(CC(=O)NCCc2csc(-c3cccc(F)c3)n2)cc1OC,58
COc1ccc(CCC(=O)N2CCN(S(=O)(=O)c3cc4c5c(c3)CCC(=O)N5CCC4)CC2)cc1,6
CCc1cc(C(=O)Nc2nc3c(s2)CCCCCC3)n(C)n1,-20
SMILES,Tg IFNy HTS
Cc1nc(C(F)(F)F)ccc1C(=O)NC1CCCN(Cc2cnn(C)c2C)CC1 (centres undefined),2
O=c1[nH]c2ccccc2c(O)c1-c1nc(-c2ccc(Cl)c(F)c2)no1,-23
COc1cc(C(F)(F)F)nc2ccc(C#CCOC(=O)Nc3cccc(Cl)c3)cc12,-109*
Cc1ccc(C)c(NC(=O)CN2C(=O)CCc3cc(S(=O)(=O)N4CCC(C)CC4)ccc32)c1,3
C[C@@H]1CCCCO[C@@H](CN(C)C(=O)C2CCCCC2)[C@@H](C)CN([C@@H](C)CO)C(=O)c2cc(NS(=O)(=O)c3ccccc3)ccc2O1,88
c1ccc(-c2nnc(-c3nc(NCc4ccco4)c4ccccc4n3)o2)cc1,i
N#C/C(=C1/SCC(c2ccccc2Cl)S1)n1ccnc1 (centres undefined),8
CCCC#Cc1ccc2c(c1)O[C@@H](CN(C)Cc1ccccn1)[C@@H](C)CN([C@H](C)CO)S2(=O)=O,-29
O[C@H]1C[C@@H]2CN(c3nccc(CCC(F)(F)F)n3)C[C@@H]2C[C@@H]1O,37
CCOCCCNC(=O)c1nc(Nc2ccc(C)cc2)c2ccccc2n1,-55
CN=C(NC)NCc1ccc(OC)cc1,9
CCOc1cccc(C2c3[nH]c4ccccc4c3CCN2C(=O)c2cccc(C)c2)c1 (centres undefined),-112*
COCCN1CCOCC2(C1)CN(C(=O)c1cccn1C)CCO2 (centres undefined),58
O=C(c1ccc(N2CCC(NCC3C4CC5CC(C4)CC3C5)CC2)cc1)N1CCCC(CO)C1 (centres undefined),3
CCOC(=O)c1c(CSC2CCCCC2)oc2ccc(O)cc12,-104*
CS(=O)(=O)N1CCN(Cc2cccnc2)CC(C(=O)O)C1 (centres undefined),44
Cc1nc(N2CCCC2)sc1C(=O)NCC1(C)COC1,-4
CC(C)(C)C1CCc2nc(-c3cccnc3)nc(Nc3cccc(C(F)(F)F)c3)c2C1 (centres undefined),-73*
CSc1ccc(NC(=O)N2CCC(c3nc(C(=O)N4CCCCC4)c(C)o3)CC2)cc1,-64
Cc1cccc(NC(=O)C(=O)NCCc2sc(-c3ccccc3)nc2C)c1,-36
CCOCC12CCCOC1CCN(C(=O)c1ccncc1)C2 (centres undefined),-3
